This is a sample that favours compounds with a hit; in the whole collection about 2.6% have one here.
KKLEB cytotox – cytotoxicity in KKLEB CF airway cells, primary screen, cytotoxicity control for CF NF-kB inhibitor project, cell-based, uHTS, fluorescence assay plates; KKLEB CF airway cells viability, ATPlite luminescence, overnight; hits give low values; cells stimulated with P. aeruginosa culture filtrate; AID 602141, 2011; activity change (cytotoxicity), % at 5 µM; hit rate 0.36% among 360,000;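 active = corrected activity change at or below -50% at 5 µM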
TWEAK-Fn14 inh – inhibitors of TWEAK-Fn14 signaling, primary screen, luciferase reporter cells, uHTS; TWEAK-stimulated Fn14 reporter cells, luciferase luminescence, 8 h; inhibition, % at 10 µM; hit rate 2% among 360,000; in the data active = inhibition above about 50%
TROY NFkB inh – inhibitors of TROY-driven NF-kB signaling, primary screen, Q293 LMP1-TROYcd cells, NF-kB luciferase, uHTS; Q293 LMP1-TROYcd NF-kB luciferase reporter, 4 h; inhibition, % at 10 µM; hit rate 0.98% among 360,000; AID 1347056, 2019;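 active = compounds whose plate-normalised and pattern-corrected inhibition of the luciferase reporter signal at the single screening dose is 50% or more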
EWS-Fli block – EWS/Fli-driven NR0B1 reporter inhibitors, primary screen, A673 cells, NR0B1 luciferase, luminescence, MLPCN library; viability-normalised; AID 651661, 2012; inhibition, % at 12.6 µM; hit rate 0.67% among 350,000;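 active = mean inhibition of at least 50% after viability correction, with every replicate also passing that limit; inconclusive = mean reaches 50% but only one of two replicates passes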;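 note: firefly luciferase signal divided by Alamar Blue viability fluorescence both relative to DMSO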
LGR2 inh – inhibitors of bursicon-induced LGR2 CRE-luciferase signal, primary screen, cell-based, HEK293, CRE-luciferase reporter, bursicon stimulation. Drosophila bursicon receptor LGR2 (rickets). bursicon-stimulated, 4 h. inhibition, % at 9.99 µM. hit rate 0.35% among 380,000;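 active = drop in luminescence signal, shown as inhibition above about 50% in the replicate tests, limit read from the data, passing the limit was not always enough; inconclusive = probably only some replicates passing the limit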;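 note: agonist challenge used bursicon conditioned medium at about half maximal strength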
CF NFkB inh – inhibitors of PAF-induced NF-kB signaling, primary screen, cell-based, GFP fluorescence, uHTS; KKLEB NF-kB-GFP reporter, GFP fluorescence overnight; AID 588850, 2011; hit rate 0.86% among 360,000; inhibition, % at 5 µM;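 active = at least 50% inhibition at 5 µM, scaled per plate between neutral and stimulator controls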;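 note: PAF is a Pseudomonas aeruginosa culture filtrate used as stimulus; plate controls were PAF-stimulated DMSO wells for no effect and unstimulated DMSO wells for full effect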
* = called active by the depositor; ? = inconclusive; · = no result shown.

SMILES	KKLEB cytotox	TWEAK-Fn14 inh	TROY NFkB inh	EWS-Fli block	LGR2 inh	CF NFkB inh
CCOC(=O)/C(=C/c1ccc(OC(F)F)cc1)C1=Nn2c(nnc2-c2ccc(Cl)cc2)SC1	-104*	107*	91*	31	·	92*
CC(C)NC(=O)N(C)C[C@H]1Oc2ccc(N(C)C)cc2C(=O)N([C@H](C)CO)C[C@@H]1C	·	·	·	0	·	·
Cc1cccc(CS(=O)(=O)c2ncc(Cl)c(C(=O)Nc3nnc(C(C)C)s3)n2)c1	-87*	101*	55*	·	·	92*
O=C(c1cc(-c2ccncc2)nc2ccc(Br)cc12)N1CCN(c2ccccn2)CC1	-19	42	13	·	·	-16
Cc1ccc(S(=O)(=O)N(C(=O)c2ccncc2)c2ccc(OC(=O)c3ccncc3)cc2)cc1	-6	41	41	·	4	21
CC(=O)Nc1cccc(-c2ccnc3c2CC(C)(C(=O)NCc2cccs2)O3)c1 (stereo unspecified)	-14	6	17	60*	-10	0
C[C@@H]1CN([C@H](C)CO)C(=O)c2ccccc2-c2ccccc2CO[C@@H]1CN(C)S(=O)(=O)c1ccc(C#N)cc1	·	·	·	-8	-4	·
Cc1cccc(NC(=S)NCC(C)CSc2ccc(Cl)cc2)c1 (stereo unspecified)	-10	0	52*	16	7	26
C[C@H](CO)N1C[C@H](C)[C@H](CN(C)Cc2ccc3c(c2)OCO3)OCCCC[C@H](C)Oc2ccc(NC(=O)Nc3ccc(C(F)(F)F)cc3)cc2C1=O	·	·	·	76*	10	·
CCS(=O)(=O)c1ncc(Cl)c(C(=O)Nc2ccc(S(=O)(=O)N3CCCC(C)C3)cc2)n1 (stereo unspecified)	-109*	96*	85*	·	8	97*
COc1ccc(CN(C)C[C@H]2OCCCC[C@@H](C)Oc3ccc(NC(=O)Cc4ccccc4)cc3C(=O)N([C@H](C)CO)C[C@@H]2C)cc1	·	·	·	-5	-14	·
Cc1cc(N2CCOCC2)ccc1/C=C\[N+](=O)[O-]	-10	70*	50*	?	·	54*
COc1ccc(NS(=O)(=O)c2ccc(-c3cnc(C4CC4)o3)cc2)cc1OC	-3	-2	1	?	21	21
CC=Cc1ccc2n(c1=O)C[C@H]1[C@H](CO)[C@@H](C(=O)NCC)[C@@H]2N1C(=O)c1ccccc1 (mixture of isomers)	·	·	·	4	3	·
CC1Cc2ccccc2N1C(=O)c1cc2c(=O)n3ccccc3nc2n1C (stereo unspecified)	-10	53*	-14	·	·	42
COc1ccc(CCn2c(SCC(=O)Nc3cc(C)on3)nc3ccsc3c2=O)cc1OC	6	-7	-9	·	-21	3
Cc1ccc(C(=O)Nc2ccc(Cl)cn2)cc1	-7	56*	-3	42	-42	21
O=C(NC[C@@H]1N[C@@H](CO)[C@H]1c1ccc(-c2cccnc2)cc1)C1CCCC1	·	·	·	0	-5	·
COc1ccc(CCN2C(=O)c3cccc4c(C(=O)N5CCCCC5)ccc(c34)C2=O)cc1OC	2	78*	57*	11	102*	-12
O=C1/C(=C/c2ccco2)SC(=S)N1C1CCS(=O)(=O)C1 (stereo unspecified)	0	29	18	-2	55*	24
O=C(Nc1ccc(N2CCCCC2)cc1)c1ccccn1	-77*	100*	87*	·	·	-5
CC1Cc2ccccc2N1c1ncnc(N)c1[N+](=O)[O-] (stereo unspecified)	-17	93*	68*	7	64*	85*
O=C(c1cccc(C(F)(F)F)c1)N1CCC(=O)N(C(CO)Cc2ccccc2)CC1 (stereo unspecified)	-10	1	4	-19	-8	-7
Cc1cc(C)nc(Sc2ncnc3c2oc2ccccc23)n1	-6	56*	-31	·	·	32
CCc1ccc([C@@H]2CC=C(C(=O)O)[C@H](c3ccc(C(C)(C)C)cc3)N2S(=O)(=O)c2ccc(C)cc2)cc1	4	84*	84*	-20	10	42
SMILES	KKLEB cytotox	TWEAK-Fn14 inh	TROY NFkB inh	EWS-Fli block	LGR2 inh	CF NFkB inh
S=C1NC2=C(CCCC2=C2SCCCS2)C(c2ccccc2)N1 (stereo unspecified)	10	-19	-6	-5	25	24
CNC[C@@H]1Oc2ccc(NC(=O)NC3CCCCC3)cc2C(=O)N([C@@H](C)CO)C[C@@H]1C	·	·	·	-7	12	·
C[C@@H]1CN([C@@H](C)CO)C(=O)c2cc(NC(=O)Cc3ccccc3)ccc2O[C@@H]1CN(C)Cc1ccc(C(=O)O)cc1	·	·	·	·	6	·
Cc1cc(N2CCCCC2)n2ncc(-c3ccccc3)c2n1	-24	81*	77*	·	·	20
COc1ccccc1/C=C1\SC(=S)N(CC(=O)Nc2nnc(C)s2)C1=O	·	·	·	60*	-7	·
Cc1sc2ncnc(N3CCC(C(=O)Nc4ccccc4C(C)(C)C)CC3)c2c1C	-22	74*	53*	-3	33	68*
Cc1ccccc1Nc1nc(N)nc(CSc2nc3ccccc3c(=O)n2CCCO)n1	-11	1	-7	·	-12	2
O=C(Nc1cccc(O)c1)c1noc2c1CCCCC2	-7	81*	59*	44	17	2
C[C@@H]1CCCCO[C@@H](CN(C)Cc2ccc3c(c2)OCO3)[C@@H](C)CN([C@H](C)CO)C(=O)c2cc(NC(=O)Nc3ccc(C(F)(F)F)cc3)ccc2O1	·	·	·	-6	6	·
COC(=O)CSc1cccc2c1C(=O)CC2c1ccccc1 (stereo unspecified)	-5	0	-17	1	-21	6
Cc1noc(C)c1S(=O)(=O)Nc1ccc2c(c1)CC(=O)N([C@H](C)CO)C[C@H](C)[C@@H](CN(C)C(=O)Nc1ccccc1)O2	·	·	·	-12	-4	·
CO[C@H]1CN(C)C(=O)c2cc(NS(=O)(=O)CC(F)(F)F)ccc2OC[C@@H](C)N(C(=O)c2ccc3c(c2)OCO3)C[C@H]1C	·	·	·	-3	-13	·
O=C(Nc1ccccc1)N[C@H]1CC[C@@H](CCNS(=O)(=O)c2ccccc2F)O[C@@H]1CO	·	·	·	5	8	·
CC(C)(C)n1ncc2c(=O)n(CC(=O)NCc3ccccc3)cnc21	-9	84*	45	·	·	-3
O=C(c1ccccc1)c1ccc(OCCCCN2CCCCC2)cc1	3	70*	-14	·	7	-4
Cc1nc2ccc(NC(=O)c3ccc(S(=O)(=O)N4CCOCC4)cc3)cc2s1	13	12	23	·	·	-8
c1ccc(N2CC3CCc4ccccc4C3=N2)cc1 (stereo unspecified)	-20	-26	-35	-109	·	-7
COc1ccc(CC(=O)Nc2cccc(-c3nnc(-c4cccc(C)c4)o3)c2)cc1OC	0	89*	61*	·	?	4
COCCN=c1scc(-c2cc(OC)c(OC)c(OC)c2)n1/N=C/c1c(C)[nH]c2ccccc12	-6	54*	20	-4	·	-6
O=C(NCc1ccccc1F)C1CCN(C(=O)Nc2ccc(F)cc2)CC1	1	99*	-17	·	10	-4
